Source: PubChem BioAssay AID887 (National Center for Advancing Translational Sciences (NCATS), 2007)
“And” between values parts separate entries of the source, which are not always exact repeats. Equal entries are not always repeated. The whole screen tested about 74,000 compounds, of which about 1,100 (1.5%) were called active. Where a call stands in place of a potency, no number is given. Another 5% or so got no clear call; they are omitted. Only a selection was taken, and actives are over-represented in it overall. Unmarked numbers belong to inactive results. Calls come from the whole dose curve; as a rule, active = well fitted inhibition curve with a large enough effect; inconclusive = small, poorly fitted or top-dose-only effect; inactive = no such curve, though single readings can be large or run the other way.

Target: Polyunsaturated fatty acid lipoxygenase ALOX15 (Homo sapiens) (UniProt P16050)
Sequence (P16050 whole entry, looked up): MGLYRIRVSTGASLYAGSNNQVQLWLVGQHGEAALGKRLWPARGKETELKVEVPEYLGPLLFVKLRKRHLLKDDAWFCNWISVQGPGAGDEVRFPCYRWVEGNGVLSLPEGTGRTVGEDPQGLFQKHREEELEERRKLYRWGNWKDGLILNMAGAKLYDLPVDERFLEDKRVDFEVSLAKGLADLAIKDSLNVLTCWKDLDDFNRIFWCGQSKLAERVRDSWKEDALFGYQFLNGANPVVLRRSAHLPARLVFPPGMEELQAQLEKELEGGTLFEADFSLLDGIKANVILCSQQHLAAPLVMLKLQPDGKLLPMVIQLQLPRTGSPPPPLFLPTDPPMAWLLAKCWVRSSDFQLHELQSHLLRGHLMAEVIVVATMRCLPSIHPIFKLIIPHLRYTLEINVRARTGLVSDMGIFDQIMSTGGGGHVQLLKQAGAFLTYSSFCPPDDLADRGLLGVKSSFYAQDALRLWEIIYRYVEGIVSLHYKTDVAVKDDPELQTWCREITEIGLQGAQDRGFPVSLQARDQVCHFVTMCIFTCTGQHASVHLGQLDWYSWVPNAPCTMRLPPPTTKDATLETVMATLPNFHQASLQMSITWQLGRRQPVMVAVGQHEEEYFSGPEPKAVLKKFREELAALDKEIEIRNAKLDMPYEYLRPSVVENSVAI
Experiment: qHTS Assay for Inhibitors of 15-hLO (15-human lipoxygenase); note: nearly all actives have a fitted effect of over 55% in size
Settings: purified 15hLO-1, xylenol orange hydroperoxide absorbance; series mostly up to 57.1 µM
Method in brief: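 Compounds were preincubated 15 min at room temperature with 40 nM purified human enzyme (25 mM Hepes pH 7.5, 0.01% Triton X-100); 50 uM arachidonic acid reacted 6 min. Fe-xylenol orange detection, 30 min, absorbance ratio 573/405 nm.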
Potency is the fitted concentration of half-maximal effect.

Structure (SMILES) | activity change, negative = inhibition | Potency
COc1cccc([C@H]2Oc3ccc(OC)cc3/C(=N\OCC[C@@H]3C=C[C@H](OC(C)=O)[C@H](COC(C)=O)O3)[C@@H]2O)c1 | 7.41% [at 11.4 µM] | –
CC(C)=CC1C(C(=O)O)C1(C)C (stereo unspecified) | inactive | –
C/C(CCN1CCCCc2nc(C)c(C)cc21)=N\O[C@@H](C)c1cn([C@@H]2COC[C@@H]2O)nn1 | 3.97% [at 11.4 µM] | –
COc1ccc(Oc2ncc3nc(C)c(=O)n(-c4ccccc4)c3n2)cc1 | inactive | –
CC1=C(/C=C/C(C)=C/C=C/C(C)=C/C=C/C=C(C)/C=C/C=C(C)/C=C/C2=C(C)CCCC2(C)C)C(C)(C)CCC1 | inactive | –
CN1CCc2nc(-c3ccccc3)c(-c3ccccc3)cc2C1 | 3.18% [at 11.4 µM] | –
CCC(C(=O)NC1CCCC1)N(C(=O)c1snc(C(N)=O)c1N)c1ccc2c(c1)OCCO2 (stereo unspecified) | – | 25.1 µM (active)
O=C(CSc1nnc(-c2ccco2)n1-c1ccccc1)NCCc1ccccc1 | – | 6.31 µM (active)
O=C1OCCC=C1[C@@H](O)CCc1ccccc1 | 9.13% [at 11.4 µM] | –
CCOC(=O)CSC1=C(C#N)C(c2sccc2C)CC(=O)N1 (stereo unspecified) | inactive | –
CC1(C)OC2CC3C4CCC5=CC(=O)CCC5(C)C4(F)C(O)CC3(C)[C@]2(C(=O)CCl)O1 (stereo partly specified) | inactive | –
Cn1c(COc2ccc(Cl)cc2)nc2ccccc2c1=O | – | 25.1 µM (active)
CC/C=C/C/C=C/C/C=C/CCCCCCCC(=O)OCC | – | 2.51 µM (active)
COCC(=O)N1CCC2(CCCN(c3ccccc3)C2)CC1 | inactive | –
COc1c(C(C)C)oc2cc3oc(=O)ccc3cc12 | inactive | –
O=c1cc(-c2ccc(O)c(O)c2)oc2cccc(O)c12 | – | 0.398 µM (active)
COC(=O)CSC1=C(C#N)C(c2ccccc2OC)C(C(=O)OC)C(=O)N1 (stereo unspecified) | -4.29% [at 11.4 µM] | –
COC1C[C@@H](O[C@@H]2C(C)C(=O)OC(C)C(C)C(O)C(C)C(=O)[C@@]3(CO3)CC(C)C(OC3OC(C)CC(N(C)C)C3O)C2C)OC(C)[C@@H]1O (stereo partly specified) | inactive | –
COC(=O)CC1C(C)(C)C(OC(C)=O)C2CC3=C4CC(=O)OC(c5ccoc5)[C@]4(C)CCC3[C@@]1(C)C2=O (stereo partly specified) | inactive | –

Structure (SMILES) | activity change, negative = inhibition | Potency
Cc1cc(C)cc(N(C(C)C(=O)Nc2c(C)n(C)n(-c3ccccc3)c2=O)S(C)(=O)=O)c1 (stereo unspecified) | inactive | –
O=C1OC(C(O)CO)C(O)=C1O (stereo unspecified) | inactive | –
CC1(C)SC2C(NC(=O)COc3ccccc3)C(=O)N2C1C(=O)O (stereo unspecified) | inactive | –
C[C@@H]1O[C@@H](OC[C@H]2O[C@@H](Oc3c(-c4cccc(O)c4O)oc4cc(O)cc(O)c4c3=O)[C@H](O)[C@@H](O)[C@@H]2O)[C@H](O)[C@H](O)[C@H]1O | inactive | –
Cc1cccc(C)c1NC(=O)CCCSc1nnc(-c2ccco2)n1-c1ccccc1 | inactive | –
C#CCC(C(=O)OC)(C(=O)OC)C(C[N+](=O)[O-])c1ccccc1 (stereo unspecified) | -3.59% [at 11.4 µM] | –
CC(=O)OCC(=O)[C@@]1(O)CCC2C3CCC4=CC(=O)CC[C@@]4(C)[C@]3(F)C(O)C[C@]21C (stereo partly specified) | inactive | –
OCCCNC(c1ccccc1)c1ccc(O)cc1 (stereo unspecified) | inactive | –
CO[C@H]1COC(=O)CCC[C@@H](C)[C@H](OC)COC(=O)[C@@H](C)NC(=O)C/C=C\[C@@H]1C | -1.39% [at 11.4 µM] | –
CC(C)Cn1c(CCC(=O)O)ccc1-c1cccs1 | inactive | –
COc1ccc(CC(=O)Nc2ccc(-c3nnc(-c4ccccc4)o3)cc2)cc1 | inactive | –
CCOC(=O)Cn1c(N)c(C(=O)OC)sc1=S | inactive | –
CC1CCc2c(sc3c2C2=NS(=O)(=O)CCN2C=N3)C1 (stereo unspecified) | inactive | –
CO[C@H]1COC(=O)C/C=C\[C@H](C)COC(=O)[C@@H](OCc2ccccc2)/C=C\[C@@H]1C | 5.89% [at 11.4 µM] | –
N#CC1=C(N)Oc2c(sc3ccccc23)C1c1ccco1 (stereo unspecified) | – | 3.98 µM (active)
C=C[C@](C)(O)CCC1C(=C)CCC2[C@@](C)(CO)CCC[C@@]12C (stereo partly specified) | inactive | –
CC(=O)OCC(=O)C1CCC2C3CCC4=CC(=O)CC[C@@]4(C)C3CC[C@]12C (stereo partly specified) | inactive | –
CC(=O)OCC1OC(C#Cc2ccccc2Cl)C=CC1OC(C)=O (stereo unspecified) | -0.11% [at 11.4 µM] | –
COCn1c(COc2ccccc2)nc2ccccc21 | -9.11% [at 11.4 µM] | –

Structure (SMILES) | activity change, negative = inhibition | Potency
CCCS(=O)(=O)C(=C1Nc2ccccc2N1)S(=O)(=O)CCC | inactive | –
CO[C@H]1COC(=O)[C@@H](C)NC(=O)C/C=C\[C@@H](C)[C@H](OC)COC(=O)C/C=C\[C@@H]1C | -1.15% [at 11.4 µM] | –
CCOC(=O)NCc1ccc2c(c1)OCO2 | inactive | –
Clc1ccc(CSc2nnc([C@@H]3CCCN3)o2)cc1 | inactive | –
CN(CCOc1ccc(CC2SC(=O)NC2=O)cc1)c1ccccn1 (stereo unspecified) | inactive | –
O=C(CSc1nc2[nH]ncc2c(=O)n1-c1ccccc1)N1CCCc2ccccc21 | – | 15.8 µM (active)
N#CC(C(=O)c1ccc(S(=O)(=O)N2CCCCCC2)cc1)c1nc2ccccc2[nH]1 (stereo unspecified) | inactive | –
C=CCn1c(SCC(=O)Nc2nc3ccccc3s2)nnc1-c1ccccc1O | – | 25.1 µM (active)
Cc1cccc(Br)c1 | inactive | –
CCC(=O)Nc1sc(C(=O)N2CCCCC2)c(C)c1C#N | inactive | –
COc1ccc(-c2n[nH]c(C)c2-c2ccc(OC)c(OC)c2)c(O)c1 | inactive | –
CC(C)C1=CC2=CC[C@@H]3[C@](C)(CO)CCC[C@]3(C)C2CC1 (stereo partly specified) | – | 1.58 µM (active)
CCCc1[nH]nc2c1C(C1CC=CCC1)C(C#N)=C(N)O2 (stereo unspecified) | inactive | –
COc1ccc(CCC(=O)c2c(O)cc(OC3OC(CO)C(O)C(O)C3O[C@@H]3OC(C)C(O)C(O)C3O)cc2O)cc1O (stereo partly specified) | inactive | –
Cc1cccc(-c2cc(=O)c3cc(C)ccc3o2)c1 | inactive | –
C[C@@H]1/C=C\CC(=O)OC[C@H]2O[C@@H](C=C[C@@H]2O)[C@H](C)/C=C\CC(=O)OC[C@H]2O[C@H]1C=C[C@@H]2O | 5.92% [at 11.4 µM] | –
C=CCOC(=O)C(C(C)=O)C(NC(=O)OC)c1ccccc1 (stereo unspecified) | 13.9% [at 11.4 µM] | –
CC(=O)OCC1OC(C#CCCCc2ccccc2)C=CC1OC(C)=O (stereo unspecified) | -1.12% [at 11.4 µM] and 1.25% [at 11.4 µM] | –
